From PubChem
GPR151 ag = activators of human GPR151, primary screen, cell-based, PathHunter beta-arrestin, luminescence. G-protein coupled receptor 151 (Homo sapiens), Q8TDV0. PathHunter beta-arrestin GPR151 cells. 1% of 650,000 active. activation, % at 11.2 µM; in the data active = activation above about 4.9%
Target sequence (Q8TDV0 whole entry, looked up): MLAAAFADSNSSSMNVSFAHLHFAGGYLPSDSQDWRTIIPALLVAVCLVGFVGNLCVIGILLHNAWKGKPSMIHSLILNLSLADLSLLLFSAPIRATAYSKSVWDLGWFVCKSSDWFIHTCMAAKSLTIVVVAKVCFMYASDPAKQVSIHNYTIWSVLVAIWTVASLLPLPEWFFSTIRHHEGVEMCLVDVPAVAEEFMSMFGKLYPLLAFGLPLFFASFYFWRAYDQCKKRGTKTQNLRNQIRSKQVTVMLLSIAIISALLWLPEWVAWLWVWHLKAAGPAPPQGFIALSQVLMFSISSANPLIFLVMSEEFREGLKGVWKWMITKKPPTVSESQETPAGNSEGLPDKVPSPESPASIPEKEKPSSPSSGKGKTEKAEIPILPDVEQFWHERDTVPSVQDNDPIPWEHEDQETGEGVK
MITF inh = MITF inhibitors, primary screen, biochemical, AlphaScreen, human | AlphaScreen MITF homodimerization, bead proximity signal | inhibition, % at 2.6 µM | 0.91% of 650,000 active | AID 1259374, 2018; in the data active = inhibition above about 50%
TEAD-YAP inh = TEAD-YAP interaction inhibition, primary screen, TEAD-YAP interaction inhibitor project, luminescence, HEK-TIYL cells; TEAD-Gal4/YAP UAS-luciferase luminescence; 1.4% of 640,000 active; inhibition, % at 9.12 µM; in the data active = inhibition above about 32%
FBW7 act = FBW7 E3 ligase activators, primary screen, biochemical, AlphaScreen, human; AlphaScreen FBW7–phospho-cyclin E peptide binding, activator screen; normalized activity (activation), % at 26.1 µM; 0.13% of 650,000 active; in the data active = normalized activity above about 1.9%;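 note: purified mutant Fbw7 with reduced substrate affinity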
MITF confirm = MITF inhibitors, retest of hits, confirmation, biochemical, AlphaScreen, triplicate | shares compounds with MITF inh | AlphaScreen MITF homodimerization, biotin/His-MITF beads | inhibition, % at 2.6 µM | 16% of 4,700 active | AID 1259372, 2018;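 active = inhibition above a cutoff derived from the DMSO control wells, cut at about 28% in these data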;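 note: inhibitors lower the bead chemiluminescence by keeping MITF from dimerizing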
AlphaScreen DR = AlphaScreen optical interference compounds, dose response, counter-screen, biochemical, HTS; shares compounds with MITF inh; AlphaScreen optical interference counterscreen, cell-free; IC50, µM; 6% of 480 active; AID 1259373, 2018; call rule not given here
AS interf ctr = AlphaScreen optical interference compounds, counter-screen for MITF inhibitor project, biochemical, triplicate. inhibition, % at 2.6 µM. LysRS AlphaScreen counterscreen, signal interference. 7.6% of 4,700 active. AID 1259376, 2018. shares compounds with MITF inh;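 active = inhibition above a cutoff derived from the DMSO control wells, cut at about 30% in these data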
Each line names hits and unclear results; the compound was inactive in the other large screens (follow-up assays come after a bar, where shown). The list is not random: actives were taken first. Their share in the collection is about 3.5%.

N#CNc1nc(Cl)nc(Nc2ccccc2)n1	none
O=[N+]([O-])c1ccc(CSCCc2ccccn2)cc1	MITF inh 70.0 | MITF confirm inactive | AS interf ctr inactive
CN1CCN(c2ccc(NC(=O)COc3ccccc3[N+](=O)[O-])cc2)CC1	none
Cc1ccc(N=c2sc(C3=c4cc([N+](=O)[O-])ccc4=NC3=O)c(O)n2-c2ccc(C)cc2)cc1	none
O=C(Nc1ccc(-c2nc3ccccc3o2)cc1)C1CCN(Cc2ccccn2)CC1	none
COc1cc2[nH]c(=S)nc(NCCCN3CCCC3)c2cc1OC	none
Cc1cccc(/C=C2/NC(=O)NC2=O)c1	none
CCC(=O)NC(=S)NNC(=O)c1ccccc1O	MITF inh 63 | MITF confirm inactive | AS interf ctr 69
COCCNc1c(-c2ccc(O)cc2O)nc2cnccn12	none
Oc1ccc(Br)c2ccc(/C=C/c3ccccc3)nc12	none
CCN(CC(=O)Nc1ccccc1C(F)(F)F)CC(=O)NC1CCCc2ccccc21 (configuration not stated)	MITF inh 81 | MITF confirm inactive | AS interf ctr inactive
CC1(C)NC(=O)N(CC(=O)OCc2c(Cl)cccc2Cl)C1=O	none
COc1ccc([N+](=O)[O-])cc1N(CC(=O)O)S(C)(=O)=O	MITF inh 59 | MITF confirm inactive | AS interf ctr inactive
CS(=O)(=O)N1CCCC1C(=O)Nc1nc2ccc(Cl)cc2s1 (configuration not stated)	none
COc1ccc(S(=O)(=O)N2CCC(N3CCN(C)CC3)CC2)cc1	MITF inh 73 | MITF confirm inactive | AS interf ctr inactive
CSc1ccc(-c2ccc3c(c2)CC(CNC(=O)c2ccncc2)O3)cc1 (configuration not stated)	none
COCCOC(=O)C1=C(C)NC2=C(C(=O)CC(c3cccs3)C2)C1c1ccccc1F (configuration not stated)	none
O=C(Cc1cn(-c2ccc(Nc3nccc4ccccc34)nn2)c2ccccc12)NCCN1CCOCC1	none
COc1cc(OC)cc(C(=O)Nc2ccc(-c3nc4ccccc4s3)cc2)c1	none
CCN1CCN(CCOCCOc2ccc3ccccc3c2Cl)CC1	MITF inh 51.2 | MITF confirm inactive | AS interf ctr inactive
Cc1ccccc1CN1CCC(N2CCN(CCO)CC2)CC1	MITF inh 58.6 | MITF confirm inactive | AS interf ctr inactive
CCOc1ccc(OCCCCN2CCNCC2)cc1	MITF inh 65.2 | MITF confirm inactive | AS interf ctr inactive
CC1CCN(C(CNCC(O)COc2ccccc2)c2cccs2)CC1 (configuration not stated)	MITF inh 70 | MITF confirm inactive | AS interf ctr inactive
O=C(O)/C=C/C(=O)Nc1ccc(SC(F)F)cc1	MITF inh 56 | MITF confirm inactive | AS interf ctr inactive
O=C(c1cccc(Cl)c1)N1CCN(C2CCCC2)CC1	MITF inh 53 | MITF confirm inactive | AS interf ctr inactive
Cc1cc2nc(C3CCN(Cc4nnnn4Cc4cccs4)CC3)[nH]c2cc1C	MITF inh 55.2 | MITF confirm inactive | AS interf ctr inactive
Cn1c(=O)[nH]c(=O)c2[nH]c(-c3cccc(O)c3)nc21	none
O=C(CN1C(=O)c2ccccc2C1=O)NC1CCCCC1	MITF inh 52.7 | MITF confirm inactive | AS interf ctr inactive
COc1ccc(CN2CCN(CC3CC=CCC3)CC2)cc1 (configuration not stated)	MITF inh 60.6 | MITF confirm inactive | AS interf ctr inactive
O=c1c2cc(Cl)ccc2nc2ccc(N3CCCC3)nn12	none
FC(F)(F)c1ccccc1CN1CCN(Cc2ccccc2Br)CC1	MITF inh 62.0 | MITF confirm inactive | AS interf ctr inactive
CC1NC(=O)NC1CCCCCC(=O)OCN1C(=O)c2ccccc2C1=O (configuration not stated)	MITF inh 118.5 | MITF confirm 116.7 | AS interf ctr 98.6
Brc1ccc(CN2CCN(c3ccccn3)CC2)o1	MITF inh 52 | MITF confirm inactive | AS interf ctr inactive
Cc1cc(C(=O)NNC(=S)NCC2CCCO2)no1 (configuration not stated)	none
Cc1cc(N2C(=O)c3ccc(C(=O)N4CCCCC4C)cc3C2=O)no1 (configuration not stated)	none
C=CCc1cc(OC)ccc1OCCN1CCN(C)CC1	MITF inh 66.9 | MITF confirm inactive | AS interf ctr inactive
O=C(Cc1ccccc1)NCC(=O)OCC(=O)c1ccc(Br)cc1	none
Cc1ccc(Cl)c(NC(=O)C2CCN(c3nc(C)cc(C)n3)CC2)c1	none
CCOC(=O)Cn1cc(C(=O)OC)c2ccccc21	FBW7 act 2.3
O=C(c1cccnc1)N1CCN(Cc2cccc(Cl)c2)CC1	MITF inh 65 | MITF confirm inactive | AS interf ctr inactive
CC(C)NC(=O)NC(=O)COc1ccccc1C#N	none
CCCc1cc(C(=O)N2CCC(n3nccc3NC(=O)C3CC3)CC2)n(C)n1	none
CC(C)[C@H]1NC(=O)[C@H]2CN(C(=O)NC3CCCCC3)CCN2C1=O	MITF inh 75.9 | MITF confirm 71.7 | AlphaScreen DR inactive | AS interf ctr inactive
Cc1nc(NCCCN2CCOCC2)c2cc(-c3ccccc3)sc2n1	MITF inh 55 | MITF confirm inactive | AS interf ctr inactive
COc1cccc(C(=O)N2CCN(Cc3ccc(OC)c(OC)c3)CC2)c1	MITF inh 61 | MITF confirm inactive | AS interf ctr inactive
CN(CCN1CCOCC1)C1CCN(C(=O)CNC(=O)/C=C/c2cccs2)CC1	MITF inh 62 | MITF confirm inactive | AS interf ctr inactive
COC(=O)CN(C1CCCCC1)S(=O)(=O)c1ccccc1	none
OC(CNCC1CCCCC1)COc1ccccc1 (configuration not stated)	none
COCCNc1oc2c(c1-c1cccc(F)c1)c(=O)oc1ccccc12	none
COc1cccc(C2C(C#N)=C(N)Oc3cc(N)ccc32)c1OC (configuration not stated)	none
O=C1/C(=C\c2ccco2)CC2CC1C/C(=C/c1ccco1)C2=O	MITF inh 52 | MITF confirm inactive | AS interf ctr inactive
COc1ccc(S(=O)(=O)N2CCC(N3CCOCC3)CC2)cc1	MITF inh 54 | MITF confirm inactive | AS interf ctr inactive
c1ccc(OCCN2CCOCC2)cc1	MITF inh 54.1 | MITF confirm inactive | AS interf ctr inactive
CN(C)CCCNC(=O)c1cccc(CN(C(=O)c2nc3ccc(-c4cn[nH]c4)cc3s2)C2CC2)c1	MITF inh 60.1 | MITF confirm 50.1 | AlphaScreen DR inactive | AS interf ctr inactive
CCOC(=O)C(C#N)=C(c1ccccc1)c1ccccc1	none
Cc1ccc(C(=O)COC(=O)C(C(C)C)N2C(=O)C3C4C=CC(C4)C3C2=O)cc1[N+](=O)[O-] (configuration not stated)	MITF inh 82 | MITF confirm inactive | AS interf ctr inactive
